17 compounds from PubChem BioAssay (NCI) can be followed below.

About 83,000 compounds went through this panel and 20% of them were active in at least one assay; those are over-represented in the sample as a whole.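 For each line, cells grew in 96-well plates with the test compound present at a single concentration for 48 hours.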 A number with no mark means an inactive call. Active and inactive are the calls of the source. Rule for the calls: active = growth percent below 10; inactive = the rest.

What all share (assay): NCI-60 one-dose screen, 48 h (100 = growth as untreated, 0 = no growth, -100 = all killed)
Holding throughout (settings): 10 µM unless noted

In test [1] the test system is RPMI-8226 leukemia.
Test [2] relates to OVCAR-8 ovarian.
In test [3] the test system is OVCAR-5 ovarian.
For test [4], the system named is OVCAR-4 ovarian.
Test [5] concerns SK-OV-3 ovarian.
Test [6] has as its system IGROV1 ovarian.
Test [7] has as its system OVCAR-3 ovarian.
Test [8] has as its system HS 578T breast.
Test [9] relates to NCI/ADR-RES ovarian.
Test [10] deals with T-47D breast.
The test system of test [11] is BT-549 breast.
In test [12] the test system is MDA-MB-435 melanoma.
Test [13] concerns SW-620 colon.
Test [14] relates to MCF7 breast.
The test system of test [15] is HCT-116 colon.
The subject of test [16] is HCC-2998 colon.
For test [17], the system named is KM12 colon.

For `Cc1c(O)c(=O)ccn1-c1nc2ccccc2s1`, the growth in test [1] was 96.8%; in test [2] it was 85.4%; in test [3], 98.7%; in test [4], 97.7%; in [5] it was 99%; in [6], 109%. For the same compound, the growth in test [7] was 100%; in [8], 95%; in test [9], 57.1%; in test [10] it was 92.4%; in test [11], 93.4%; in [12], 99.7%. Besides, the growth in test [13] was 94.9%; in test [14], 98.6%; in test [15], 95.8%; in [16], 114%; in test [17], 98.5%.
On to `CCCCn1c(=O)c(/C=C/C(=O)/C=C/c2ccc(OC)cc2)cc2cc(Cl)ccc21`, for which the growth in [1] was -18.7% (active); in test [2] it was 5.24% (active); in test [3], 94.9%; in [4], 42.9%; in [5] it was 108%; in test [6], 59.1%. The growth was 19.5% in test [7]; 90.9% in test [8]; 42.5% in [9]; 69.6% in test [10]; 89.4% in test [11]; 95.6% in test [12]. Also, the growth in test [13] is 18.3%; in test [14], 34.4%; in [15], -67.1% (active); in test [16] it was 90.7%; in test [17], 25.9%.
On to `COC1=CC=CC2(OC)C3(O)CCCc4cccc(c43)N3C(=O)COC132` (centres undefined), for which the growth was 92.4% in test [1]; 99.2% in test [2]; 104% in test [3]; 96.6% in test [4]; 107% in test [5]; 94.7% in [6]. Further, the growth in [7] was 109%; in test [8] it was 93.7%; in [9], 101%; in test [10], 97.7%; in test [11], 103%; in test [12], 103%. For the same compound, the growth is 103% in test [13]; 96.3% in test [14]; 89.7% in test [15]; 103% in test [16]; 105% in test [17].
In the case of `Nc1c(C(=O)Nc2ccccn2)sc2nc3c(cc12)CCCCC3`, the growth in [1] is 11.4%; in [2], 19.1%; in test [3], 39.6%; in test [4], 53.5%; in test [5], 36.2%; in [6], 44.9%. The growth is -3.52% (active) in [7]; 30.5% in test [8]; 9.19% (active) in test [9]; 36.4% in test [10]; 52.6% in test [11]; -25.2% (active) in test [12]. Also, the growth in [13] was 30%; in test [14], 20.1%; in test [15], 17.1%; in test [16], 30.7%; in [17], 18.8%.
Consider `COc1ccc(-n2nc(C(=O)NCC(=O)O)nc2-c2ccccc2)cc1`, for which the growth in test [1] was 112%; in test [2], 111%; in [3], 100%; in [4] it was 111%; in test [5], 111%; in test [6], 105%. The growth in [7] is 116%; in test [8], 115%; in test [9], 118%; in test [10] it was 104%; in [11], 94.2%; in test [12] it was 111%. Besides, the growth in test [13] is 112%; in [14] it was 98.2%; in test [15], 101%; in test [16], 118%; in [17], 108%.
`COc1ccc(-n2cc(COc3ccc4c5ccnc(C)c5n(CC(C)C)c4c3)nn2)cc1`: the growth is 27.5% in test [1]; 37.6% in test [2]; 91.3% in test [3]; 65.9% in [4]; 56.7% in test [5]; 79% in [6]. The growth is 66.2% in test [7]; 49.7% in test [8]; 53.9% in test [9]; 39.2% in [10]; 66% in test [11]; 87.3% in test [12]. Further, the growth in test [13] is 78.9%; in [14], 54.3%; in [15], 50.5%; in [16], 85.1%; in [17], 80.2%.
Take `Nc1c(C(=O)Nc2ccccn2)sc2nc3c(cc12)C(=O)CCC3`: the growth in test [1] is 38.5%; in test [2], 64.3%; in test [3], 46.9%; in test [4], 56.8%; in test [5] it was 40.3%; in test [6], 51.3%. The growth in [7] was 3.09% (active); in [8], 1.79% (active); in [9] it was 21.9%; in test [10], 33.1%; in test [11] it was 53.5%; in test [12] it was -42.9% (active). The growth is 23.7% in test [13]; 22% in [14]; 26.3% in [15]; 49.3% in test [16]; 16.3% in test [17].
With `COc1ccc(N(C)c2nc(Cl)nc3ccn(C)c23)cc1`, the growth is 6.35% (active) in test [1]; 0.816% (active) in [2]; 30.6% in test [3]; 36.6% in test [4]; 7.76% (active) in test [5]; 26.1% in test [6]. Moreover, the growth in test [7] is -12.3% (active); in test [8], 36.8%; in [9] it was 3.41% (active); in [10] it was 74.9%; in test [11], -4.36% (active); in test [12] it was -26.4% (active). The growth is 21.9% in [13]; 13.6% in test [14]; -7.01% (active) in test [15]; 15.8% in test [16]; 5.77% (active) in [17].
On to `N#Cc1c(-c2ccc(F)cc2)c(C#N)c2c(C#N)c(N)nn2c1N`, for which the growth in test [1] was 104%; in [2], 103%; in test [3], 96.1%; in test [4] it was 100%; in test [5], 82.2%; in test [6] it was 80.9%. For the same compound, the growth was 98.7% in test [7]; 98% in [8]; 99.9% in test [9]; 66.4% in test [10]; 95.9% in test [11]; 101% in test [12]. Also, the growth in test [13] was 107%; in [14], 96.7%; in test [15], 92.5%; in [16], 90.3%; in test [17], 94.1%.
`COc1cc(C2=NN(C=O)C(c3cccc(Nc4ccnc5cc(C(F)(F)F)ccc45)c3)C2)cc(OC)c1OC` (centres undefined): the growth in test [1] is 27%; in test [2] it was 61.9%; in [3], 102%; in test [4], 59.1%; in [5] it was 81.6%; in test [6], 67.3%. For the same compound, the growth in test [7] was 54.6%; in [8] it was 87.5%; in [9], 55.3%; in test [10], 43.6%; in test [11] it was 56.1%; in [12] it was 43.5%. In addition, the growth in test [13] is 64.6%; in test [14] it was 38.4%; in [15] it was 58.4%; in [16], 70.1%; in test [17], 59.7%.
As for `N#CC1(C#N)C2=C(CCCC2)NC(c2c(F)cccc2Cl)C1(C#N)C#N` (centres undefined), the growth in test [1] is 43.4%; in test [2], 86.9%; in [3], 87.7%; in [4], 66.9%; in [5] it was 79.7%; in test [6], 83.3%. In addition, the growth in test [7] was 20.3%; in test [8] it was 43.4%; in test [9], 76.6%; in test [10] it was 79.7%; in test [11], 60.4%; in test [12], 18%. Also, the growth in [13] is 48.8%; in test [14], 21.1%; in test [15], 52.7%; in [16], 97.6%; in test [17], 73.3%.
Take `CCSc1nc(Cl)c(C#N)c(-c2ccc(F)cc2)n1`: the growth in [1] was 88.3%; in test [2], 90.2%; in [3] it was 97.7%; in [4], 97.8%; in test [5] it was 99.7%; in test [6], 98.9%. Moreover, the growth in test [7] was 98%; in test [8], 91.6%; in [9], 102%; in [10], 90%; in test [11], 103%; in test [12], 91.8%. The growth in [13] is 93.3%; in test [14], 85.1%; in test [15], 91.8%; in [16], 102%; in [17] it was 97.9%.
In the case of `Cc1cccc(C)c1NC(=O)CN(CC(C)C)CC(O)COc1ccccc1` (centres undefined), the growth in test [1] was 89.2%; in test [2], 105%; in test [3], 99.9%; in [4], 86.9%; in test [5], 90.1%; in test [6], 94.3%. Further, the growth is 111% in test [7]; 118% in test [8]; 86.7% in test [9]; 85.3% in test [10]; 82.4% in test [11]; 102% in test [12]. The growth in [13] was 93.6%; in test [14], 83.3%; in test [15], 86.8%; in test [16], 95.8%; in [17] it was 100%.
As for `CN1CCN(S(=O)(=O)O[C@@H]2C(=O)N(c3cc4c5ccccc5ccc4c4ccccc34)[C@H]2c2ccc(F)cn2)CC1`, the growth in test [1] was 79.7%; in test [2], 85.7%; in test [3], 108%; in test [4] it was 99.1%; in [5], 97.9%; in test [6] it was 87.8%. In addition, the growth in [7] was 88.4%; in test [8], 84.1%; in test [9], 92.2%; in test [10], 78.9%; in test [11], 95.8%; in test [12] it was 98.1%. Further, the growth is 98.2% in test [13]; 87.4% in test [14]; 85.3% in test [15]; 90.4% in test [16]; 91.1% in test [17].
`C=C1C(=O)O[C@H]2[C@H]1CC/C(COC(=O)c1cccnc1N)=C\CC[C@@]1(C)O[C@@H]21`: the growth in test [1] was -19.2% (active); in test [2], 14.9%; in test [3], 36.1%; in test [4] it was 54.7%; in [5], 71.3%; in test [6], 13.8%. Also, the growth in test [7] was -4.59% (active); in test [8], 28.9%; in test [9] it was 31.9%; in test [10], 50.7%; in test [11], -37.2% (active); in test [12], -4.17% (active). In addition, the growth is 4.05% (active) in test [13]; 7.98% (active) in [14]; 3.94% (active) in [15]; 35.3% in [16]; 13.4% in [17].
On to `CC(=O)OCC1OC(OC2C(COC(C)=O)OC(OCCC[S-])C(OC(C)=O)C2OC(C)=O)C(OC(C)=O)C(OC(C)=O)C1OC(C)=O.[Au+].c1ccc(CN2[CH-]N(Cc3ccccc3)C(c3ccccc3)=C2c2ccccc2)cc1` (centres undefined), for which the growth was -6.87% (active) in [1]; 22% in test [2]; 62.4% in [3]; 17.5% in test [4]; 13% in test [5]; 35.3% in test [6]. The growth is -2.96% (active) in [7]; 47.5% in [8]; 96.6% in test [9]; 18.8% in [10]; 25.3% in test [11]; 18.9% in [12]. Further, the growth in test [13] was 18.5%; in test [14] it was 7.42% (active); in [15] it was 9.17% (active); in test [16], 45.2%; in test [17], 26.7%.
For the compound `Cc1cnc(-c2ccc(-c3ccc(NC(=O)Nc4c(F)cc(F)cc4F)cc3F)c3c2C(=O)NC3)[nH]1`, the growth is 22.2% in test [1]; 39% in test [2]; 71% in test [3]; -16.5% (active) in [4]; 49.6% in test [5]; 33% in test [6]. The growth in test [7] is -34% (active); in [8], -5.61% (active); in test [9], 72.4%; in [10], 73.6%; in test [11] it was 55.8%; in test [12] it was 14.2%. For the same compound, the growth in [13] was 10.1%; in test [14] it was 22.1%; in test [15], 14.2%; in test [16], 60.5%; in test [17], 11.7%.
